Test [1] deals with Protein kinase C gamma type (Homo sapiens) (UniProt P05129). As to conditions: at 1 µM.
Test [2] has as its target T1, Protein kinase C iota type (Homo sapiens) (UniProt P41743).
T1 sequence (whole entry): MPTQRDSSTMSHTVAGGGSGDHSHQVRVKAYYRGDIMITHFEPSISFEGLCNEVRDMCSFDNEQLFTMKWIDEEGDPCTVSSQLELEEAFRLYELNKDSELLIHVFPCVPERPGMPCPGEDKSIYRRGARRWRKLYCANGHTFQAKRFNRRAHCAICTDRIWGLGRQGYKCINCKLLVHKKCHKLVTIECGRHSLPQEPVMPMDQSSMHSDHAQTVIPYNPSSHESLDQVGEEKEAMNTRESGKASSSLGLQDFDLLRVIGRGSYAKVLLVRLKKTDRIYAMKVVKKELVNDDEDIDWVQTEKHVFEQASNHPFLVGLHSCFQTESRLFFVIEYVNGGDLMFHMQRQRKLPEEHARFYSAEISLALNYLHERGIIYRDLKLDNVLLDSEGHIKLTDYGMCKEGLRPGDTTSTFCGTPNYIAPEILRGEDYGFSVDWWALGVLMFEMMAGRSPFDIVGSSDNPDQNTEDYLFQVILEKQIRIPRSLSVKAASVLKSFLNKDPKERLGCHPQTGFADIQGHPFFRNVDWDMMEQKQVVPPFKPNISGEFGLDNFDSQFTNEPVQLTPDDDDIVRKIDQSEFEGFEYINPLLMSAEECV
To be noted: at 0.1 µM.

For test [3], the target named is T1, Protein kinase C iota type (Homo sapiens). To be noted: at 1 µM.
In test [4] the target is Protein kinase C theta type (Homo sapiens) (UniProt Q04759). To be noted: at 0.1 µM.
Test [5] shares this target. To be noted: at 1 µM.
For test [6], the target named is Protein kinase C beta type (Homo sapiens) (UniProt P05771). As to conditions: at 0.1 µM.
Test [7] shares this target. As to conditions: at 1 µM.
Test [8] concerns the target T2, Serine/threonine-protein kinase D1 (Homo sapiens) (UniProt Q15139).
T2 sequence (whole entry): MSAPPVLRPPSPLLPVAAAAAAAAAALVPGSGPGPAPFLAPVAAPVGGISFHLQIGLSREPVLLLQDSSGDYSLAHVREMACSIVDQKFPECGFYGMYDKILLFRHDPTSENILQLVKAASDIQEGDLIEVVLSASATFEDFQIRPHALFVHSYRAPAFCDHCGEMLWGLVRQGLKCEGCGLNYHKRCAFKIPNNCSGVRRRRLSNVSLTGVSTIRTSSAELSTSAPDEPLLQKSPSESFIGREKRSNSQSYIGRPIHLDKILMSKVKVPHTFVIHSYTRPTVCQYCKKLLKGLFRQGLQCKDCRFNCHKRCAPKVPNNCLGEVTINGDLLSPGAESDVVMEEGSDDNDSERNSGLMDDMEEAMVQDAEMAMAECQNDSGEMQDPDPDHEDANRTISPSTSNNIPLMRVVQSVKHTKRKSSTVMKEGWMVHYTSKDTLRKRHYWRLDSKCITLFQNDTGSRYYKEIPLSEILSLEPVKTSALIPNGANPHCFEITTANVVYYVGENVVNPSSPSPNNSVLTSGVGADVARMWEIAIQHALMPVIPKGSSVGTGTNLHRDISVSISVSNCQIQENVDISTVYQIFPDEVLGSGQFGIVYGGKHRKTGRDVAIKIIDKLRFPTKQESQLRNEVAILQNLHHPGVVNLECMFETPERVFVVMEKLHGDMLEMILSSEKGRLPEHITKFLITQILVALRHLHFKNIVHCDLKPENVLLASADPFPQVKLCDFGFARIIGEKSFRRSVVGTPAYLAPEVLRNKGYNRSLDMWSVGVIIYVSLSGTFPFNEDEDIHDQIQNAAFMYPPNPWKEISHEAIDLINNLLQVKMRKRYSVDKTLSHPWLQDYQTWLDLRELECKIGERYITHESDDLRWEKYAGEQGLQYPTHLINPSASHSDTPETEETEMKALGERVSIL
As to conditions: at 0.1 µM.

For test [9], the target named is T2, Serine/threonine-protein kinase D1 (Homo sapiens). As to conditions: at 1 µM.
Test [10] concerns the target T3, Serine/threonine-protein kinase D2 (Homo sapiens) (UniProt Q9BZL6).
T3 sequence (whole entry): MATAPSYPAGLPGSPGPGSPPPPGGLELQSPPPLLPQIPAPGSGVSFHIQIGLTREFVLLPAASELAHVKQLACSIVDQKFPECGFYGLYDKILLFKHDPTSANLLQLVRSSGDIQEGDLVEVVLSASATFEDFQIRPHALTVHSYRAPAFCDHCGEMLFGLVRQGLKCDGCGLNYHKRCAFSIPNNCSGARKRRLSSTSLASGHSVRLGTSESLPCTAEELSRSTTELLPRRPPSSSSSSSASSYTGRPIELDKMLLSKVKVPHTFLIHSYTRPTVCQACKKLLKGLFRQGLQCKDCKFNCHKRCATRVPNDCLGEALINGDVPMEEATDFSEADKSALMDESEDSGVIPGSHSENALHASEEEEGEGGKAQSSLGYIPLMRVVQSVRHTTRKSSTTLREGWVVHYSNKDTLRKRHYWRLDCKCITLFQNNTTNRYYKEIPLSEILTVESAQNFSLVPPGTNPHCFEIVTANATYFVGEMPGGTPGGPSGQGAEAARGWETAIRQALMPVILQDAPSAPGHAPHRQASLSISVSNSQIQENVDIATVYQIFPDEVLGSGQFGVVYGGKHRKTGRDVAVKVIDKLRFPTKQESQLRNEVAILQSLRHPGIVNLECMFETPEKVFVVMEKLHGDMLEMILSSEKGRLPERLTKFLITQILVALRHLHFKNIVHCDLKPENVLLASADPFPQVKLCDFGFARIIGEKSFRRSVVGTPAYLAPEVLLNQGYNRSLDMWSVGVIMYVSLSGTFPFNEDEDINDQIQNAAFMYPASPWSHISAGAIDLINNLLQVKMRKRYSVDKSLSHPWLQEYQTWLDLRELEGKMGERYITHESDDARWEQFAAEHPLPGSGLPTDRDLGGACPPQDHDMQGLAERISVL
To be noted: at 0.1 µM.

Test [11] has as its target T3, Serine/threonine-protein kinase D2 (Homo sapiens). As to conditions: at 1 µM.
Test [12] concerns the target T4, Serine/threonine-protein kinase D3 (Homo sapiens) (UniProt O94806).
T4 sequence (whole entry): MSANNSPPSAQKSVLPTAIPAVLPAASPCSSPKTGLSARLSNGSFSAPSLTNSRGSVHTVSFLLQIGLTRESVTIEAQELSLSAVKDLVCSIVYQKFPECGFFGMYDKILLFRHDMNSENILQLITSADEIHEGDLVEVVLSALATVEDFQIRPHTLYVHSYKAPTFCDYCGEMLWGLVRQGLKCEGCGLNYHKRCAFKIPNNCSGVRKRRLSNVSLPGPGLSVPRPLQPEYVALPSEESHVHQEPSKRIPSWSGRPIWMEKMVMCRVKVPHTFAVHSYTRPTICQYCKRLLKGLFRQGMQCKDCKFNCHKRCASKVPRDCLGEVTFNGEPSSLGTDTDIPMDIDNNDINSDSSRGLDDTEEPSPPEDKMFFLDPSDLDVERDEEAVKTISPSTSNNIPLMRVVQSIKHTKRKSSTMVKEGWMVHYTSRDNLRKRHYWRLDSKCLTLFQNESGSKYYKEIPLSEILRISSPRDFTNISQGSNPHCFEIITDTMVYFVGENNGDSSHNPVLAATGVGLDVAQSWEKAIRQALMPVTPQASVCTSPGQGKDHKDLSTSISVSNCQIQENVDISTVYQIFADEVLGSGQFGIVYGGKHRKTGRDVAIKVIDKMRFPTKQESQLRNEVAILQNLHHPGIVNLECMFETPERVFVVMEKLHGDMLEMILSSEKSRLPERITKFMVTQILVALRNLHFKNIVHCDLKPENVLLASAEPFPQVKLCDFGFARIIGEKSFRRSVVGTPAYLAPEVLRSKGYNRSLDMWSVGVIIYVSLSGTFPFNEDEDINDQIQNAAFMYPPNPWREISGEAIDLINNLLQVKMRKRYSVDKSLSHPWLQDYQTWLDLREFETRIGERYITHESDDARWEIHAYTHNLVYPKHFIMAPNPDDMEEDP
To be noted: at 0.1 µM.

The target in test [13] is T4, Serine/threonine-protein kinase D3 (Homo sapiens). As to conditions: at 1 µM.
The target of test [14] is T5, cGMP-dependent protein kinase 1 (Homo sapiens) (UniProt Q13976).
T5 sequence (whole entry): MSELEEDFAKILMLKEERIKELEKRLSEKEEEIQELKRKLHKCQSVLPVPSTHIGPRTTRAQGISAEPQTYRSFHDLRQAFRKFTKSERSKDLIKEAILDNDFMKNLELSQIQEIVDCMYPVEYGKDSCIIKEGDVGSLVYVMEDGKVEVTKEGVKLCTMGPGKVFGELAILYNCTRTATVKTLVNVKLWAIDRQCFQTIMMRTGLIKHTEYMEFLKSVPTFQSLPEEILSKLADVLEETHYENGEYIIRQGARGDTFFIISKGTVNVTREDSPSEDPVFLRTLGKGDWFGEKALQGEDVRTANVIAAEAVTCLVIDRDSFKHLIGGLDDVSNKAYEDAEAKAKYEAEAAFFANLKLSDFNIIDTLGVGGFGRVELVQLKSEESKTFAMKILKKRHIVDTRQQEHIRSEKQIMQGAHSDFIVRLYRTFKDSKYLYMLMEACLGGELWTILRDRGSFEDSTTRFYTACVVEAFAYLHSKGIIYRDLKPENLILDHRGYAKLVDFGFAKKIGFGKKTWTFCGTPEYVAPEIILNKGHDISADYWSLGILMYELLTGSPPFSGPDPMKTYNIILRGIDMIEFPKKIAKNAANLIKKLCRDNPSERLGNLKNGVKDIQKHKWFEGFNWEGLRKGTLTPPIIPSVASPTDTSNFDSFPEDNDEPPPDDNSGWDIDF
To be noted: at 0.1 µM.

For test [15], the target named is T5, cGMP-dependent protein kinase 1 (Homo sapiens). As to conditions: at 1 µM.
Test [16] concerns the target T6, cGMP-dependent protein kinase 2 (Homo sapiens) (UniProt Q13237).
T6 sequence (whole entry): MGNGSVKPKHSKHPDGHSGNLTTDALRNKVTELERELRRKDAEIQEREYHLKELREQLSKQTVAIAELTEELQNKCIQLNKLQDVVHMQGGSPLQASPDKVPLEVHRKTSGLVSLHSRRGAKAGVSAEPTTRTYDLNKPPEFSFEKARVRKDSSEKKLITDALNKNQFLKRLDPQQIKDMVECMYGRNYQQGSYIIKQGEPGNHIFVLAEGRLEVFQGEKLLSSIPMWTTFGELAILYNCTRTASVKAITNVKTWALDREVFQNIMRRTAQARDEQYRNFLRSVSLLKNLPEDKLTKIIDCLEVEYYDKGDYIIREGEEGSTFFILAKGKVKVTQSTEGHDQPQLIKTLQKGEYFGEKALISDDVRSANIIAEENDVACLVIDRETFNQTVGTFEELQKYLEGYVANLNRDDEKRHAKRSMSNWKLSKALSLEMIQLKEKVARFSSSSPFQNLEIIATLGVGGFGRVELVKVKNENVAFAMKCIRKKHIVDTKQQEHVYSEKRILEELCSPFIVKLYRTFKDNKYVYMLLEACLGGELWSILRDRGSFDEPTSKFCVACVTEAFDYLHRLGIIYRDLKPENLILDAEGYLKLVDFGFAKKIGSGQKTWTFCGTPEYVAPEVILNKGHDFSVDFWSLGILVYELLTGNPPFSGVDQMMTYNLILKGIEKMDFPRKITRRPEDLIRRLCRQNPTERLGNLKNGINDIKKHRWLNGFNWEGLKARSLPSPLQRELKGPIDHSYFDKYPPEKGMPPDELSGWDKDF
As to conditions: at 0.1 µM.

Test [17] addresses T6, cGMP-dependent protein kinase 2 (Homo sapiens). As to conditions: at 1 µM.
The target of test [18] is T7, cAMP-dependent protein kinase catalytic subunit PRKX (Homo sapiens) (UniProt P51817).
T7 sequence (whole entry): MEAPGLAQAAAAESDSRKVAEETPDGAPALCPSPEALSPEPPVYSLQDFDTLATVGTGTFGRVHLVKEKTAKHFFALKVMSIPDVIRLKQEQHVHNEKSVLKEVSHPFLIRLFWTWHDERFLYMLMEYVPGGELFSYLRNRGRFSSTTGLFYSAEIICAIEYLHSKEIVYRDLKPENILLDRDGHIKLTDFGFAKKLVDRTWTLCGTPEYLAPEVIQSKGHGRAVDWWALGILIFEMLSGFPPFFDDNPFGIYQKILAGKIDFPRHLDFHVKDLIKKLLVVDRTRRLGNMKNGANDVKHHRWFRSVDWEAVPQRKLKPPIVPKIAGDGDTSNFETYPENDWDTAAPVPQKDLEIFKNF
As to conditions: at 0.1 µM.

The target of test [19] is T7, cAMP-dependent protein kinase catalytic subunit PRKX (Homo sapiens). As to conditions: at 1 µM.
Test [20] deals with Rho-associated protein kinase 1 (Homo sapiens) (UniProt Q13464). To be noted: at 0.1 µM.

These results are taken from ChEMBL document CHEMBL1961873, “Compounds: GSK PKIS; Assays: Nanosyn kinase panel” (2012).

Structures are written as SMILES.

Protein kinase C beta type (Homo sapiens), sequence (P05771 2-671 limits assumed): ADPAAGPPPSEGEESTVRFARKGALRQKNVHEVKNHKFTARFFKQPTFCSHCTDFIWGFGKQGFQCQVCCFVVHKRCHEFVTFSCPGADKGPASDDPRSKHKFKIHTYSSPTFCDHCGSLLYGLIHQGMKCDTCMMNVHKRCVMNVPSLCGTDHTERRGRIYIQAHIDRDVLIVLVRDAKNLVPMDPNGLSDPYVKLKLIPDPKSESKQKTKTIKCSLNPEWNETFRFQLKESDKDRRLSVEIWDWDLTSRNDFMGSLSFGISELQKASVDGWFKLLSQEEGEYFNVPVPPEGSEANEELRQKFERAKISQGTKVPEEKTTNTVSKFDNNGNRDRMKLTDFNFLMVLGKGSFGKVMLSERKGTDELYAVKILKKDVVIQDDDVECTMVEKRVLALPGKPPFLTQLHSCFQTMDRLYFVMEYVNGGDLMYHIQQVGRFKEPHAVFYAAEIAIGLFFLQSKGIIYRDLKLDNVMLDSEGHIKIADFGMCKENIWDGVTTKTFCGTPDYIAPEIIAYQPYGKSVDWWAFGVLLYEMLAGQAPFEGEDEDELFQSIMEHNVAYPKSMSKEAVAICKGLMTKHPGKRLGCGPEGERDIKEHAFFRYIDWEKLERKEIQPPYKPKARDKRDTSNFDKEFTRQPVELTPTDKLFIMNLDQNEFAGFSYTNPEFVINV
Protein kinase C theta type (Homo sapiens), sequence (Q04759 whole entry, looked up): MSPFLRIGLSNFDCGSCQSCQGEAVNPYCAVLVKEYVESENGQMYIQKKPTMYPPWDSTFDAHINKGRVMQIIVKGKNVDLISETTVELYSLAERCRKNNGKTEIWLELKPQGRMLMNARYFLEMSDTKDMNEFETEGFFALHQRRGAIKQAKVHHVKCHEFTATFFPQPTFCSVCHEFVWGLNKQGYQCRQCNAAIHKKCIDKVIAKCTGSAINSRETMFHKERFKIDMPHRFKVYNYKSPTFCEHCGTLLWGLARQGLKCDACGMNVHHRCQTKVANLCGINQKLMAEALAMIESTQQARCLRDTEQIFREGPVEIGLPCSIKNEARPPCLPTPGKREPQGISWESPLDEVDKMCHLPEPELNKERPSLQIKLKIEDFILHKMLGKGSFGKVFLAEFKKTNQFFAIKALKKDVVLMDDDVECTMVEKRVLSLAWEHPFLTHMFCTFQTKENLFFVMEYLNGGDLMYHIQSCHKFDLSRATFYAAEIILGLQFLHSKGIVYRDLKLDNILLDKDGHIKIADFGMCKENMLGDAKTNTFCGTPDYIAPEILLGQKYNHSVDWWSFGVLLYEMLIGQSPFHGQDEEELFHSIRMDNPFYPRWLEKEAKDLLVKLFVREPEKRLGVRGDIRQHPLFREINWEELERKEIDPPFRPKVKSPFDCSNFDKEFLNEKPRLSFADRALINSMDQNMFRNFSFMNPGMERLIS
Rho-associated protein kinase 1 (Homo sapiens), sequence (Q13464 2-1354 limits assumed): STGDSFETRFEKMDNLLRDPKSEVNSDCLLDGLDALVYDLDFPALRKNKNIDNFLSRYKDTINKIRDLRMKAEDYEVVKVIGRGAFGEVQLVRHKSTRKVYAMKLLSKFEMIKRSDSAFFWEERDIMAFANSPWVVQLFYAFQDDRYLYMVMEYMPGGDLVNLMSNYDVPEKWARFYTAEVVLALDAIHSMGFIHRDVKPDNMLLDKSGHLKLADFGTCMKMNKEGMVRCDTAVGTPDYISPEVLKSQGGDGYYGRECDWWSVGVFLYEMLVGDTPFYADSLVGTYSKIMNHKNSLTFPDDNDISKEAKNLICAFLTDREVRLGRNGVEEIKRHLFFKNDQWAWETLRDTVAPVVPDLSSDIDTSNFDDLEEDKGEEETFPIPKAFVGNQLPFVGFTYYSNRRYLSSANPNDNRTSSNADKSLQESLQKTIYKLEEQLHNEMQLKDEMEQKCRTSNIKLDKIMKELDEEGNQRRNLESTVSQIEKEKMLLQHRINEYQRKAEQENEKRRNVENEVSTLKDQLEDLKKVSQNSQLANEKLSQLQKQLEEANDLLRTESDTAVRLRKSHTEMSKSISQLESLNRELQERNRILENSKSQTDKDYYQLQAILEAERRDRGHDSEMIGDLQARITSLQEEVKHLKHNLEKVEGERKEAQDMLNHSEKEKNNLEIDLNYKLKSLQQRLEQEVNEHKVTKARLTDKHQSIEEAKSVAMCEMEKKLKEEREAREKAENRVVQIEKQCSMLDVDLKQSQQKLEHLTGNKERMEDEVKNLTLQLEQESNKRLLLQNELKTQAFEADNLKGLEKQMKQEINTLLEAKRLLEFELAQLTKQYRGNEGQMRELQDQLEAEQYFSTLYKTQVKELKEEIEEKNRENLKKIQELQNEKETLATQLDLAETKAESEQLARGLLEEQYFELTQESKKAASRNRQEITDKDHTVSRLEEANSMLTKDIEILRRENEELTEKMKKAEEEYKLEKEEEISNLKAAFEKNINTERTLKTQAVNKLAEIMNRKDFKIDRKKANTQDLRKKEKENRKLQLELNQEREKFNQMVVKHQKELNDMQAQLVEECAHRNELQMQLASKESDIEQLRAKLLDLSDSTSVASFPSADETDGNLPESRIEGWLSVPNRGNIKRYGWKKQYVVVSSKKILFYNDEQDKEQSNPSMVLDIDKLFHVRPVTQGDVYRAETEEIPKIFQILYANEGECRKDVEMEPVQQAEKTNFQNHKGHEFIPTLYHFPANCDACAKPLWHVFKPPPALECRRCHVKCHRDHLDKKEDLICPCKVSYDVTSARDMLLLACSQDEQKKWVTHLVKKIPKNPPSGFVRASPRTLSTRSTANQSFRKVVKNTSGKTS

A word on the inhibition: it is the change of the read-out against control, counted positive when it falls. As for `COc1cccc(-n2cnc3c(N/N=C/c4ccncc4)ncnc32)c1`, the inhibition in test [1] was 3.14%; in test [2], 0.58%; in [3], -0.97%; in test [4] it was 0.62%; in test [5], 4.42%; in [6] it was 2.34%. Further, the inhibition in [7] was 2.1%; in test [8], -2.1%; in test [9] it was -5.45%; in test [10] it was -4.34%; in test [11] it was -5.5%; in test [12], -3.34%. For the same compound, the inhibition in test [13] was -4.97%; in [14], 0.67%; in test [15] it was 3.77%; in [16], 3.29%; in test [17] it was 4.98%; in test [18] it was 1.92%. Moreover, the inhibition in test [19] is 5.16%; in test [20], 0.59%.
With `CCc1ccc(Oc2nccc(-c3c(-c4ccc(F)cc4)ncn3C3CCNCC3)n2)cc1`, the inhibition turned out to be 10.9% in [1]; 0.16% in [2]; 1.79% in test [3]; 4% in [4]; 8.13% in test [5]; 2.37% in test [6]. In addition, the inhibition was found to be 9.56% in [7]; 3.88% in test [8]; 13% in test [9]; 4.63% in [10]; 13.7% in [11]; 4.01% in test [12]. Moreover, the inhibition in test [13] is 9.71%; in [14], 4.32%; in test [15] it was 10.4%; in [16], 5.03%; in test [17], 8.46%; in test [18], 3.21%. Besides, the inhibition turned out to be 3.97% in test [19] and 1.24% in test [20].
